ChEMBL document CHEMBL4513216, “Probing the Open Global Health Chemical Diversity Library for Multistage-Active Starting Points for Next-Generation Antimalarials” (ACS Infect Dis, 2020)
The whole screen tested about 69,000 compounds, of which about 8,600 (12%) showed an effect of 50% or more. This is one part of a sample in which strong results are shown more often than they occur.

What follows are molecules tested on Plasmodium berghei (assay: Screen against P. berghei liver stage (PbLuc), transformed with Luciferase, at 10uM). Settings: tested at 10 uM.
Assay type: functional, HepG2
For CN(C)CCN1CCOCC2(CCCN(C(=O)c3cccc(O)c3)C2)C1 (stereo not drawn), the INHIBITION was 4.61%. Molecule COc1cccc2c1OCC(C(=O)NCCc1nnc(C)s1)C2 (stereo not drawn) has an INHIBITION of 65.6%. Molecule CS(=O)(=O)N1C[C@H]2CC[C@@H](C1)N(CCC(=O)NCc1ccco1)C2 has an INHIBITION of 13.2%. With CCc1ncnc2c1CCN(Cc1cccs1)CC2 the INHIBITION was 13.7%. CCOc1nnc(CN2CCN(CCOC)C(CC)C2)s1 (stereo not drawn) was tested, and the INHIBITION was 28.6%. CC(C)=CCN1CCN(CCCc2ccccc2)[C@H]2CS(=O)(=O)C[C@H]21 gave an INHIBITION of 51.3%. With Cc1nccc([C@H]2C[C@@H]3CCN(S(C)(=O)=O)C[C@H]3O2)n1 the INHIBITION was 33.2%. Molecule COC(=O)c1cc2c(OC)c(C)c(OC)cc2[nH]1 has an INHIBITION of -1.45%. Molecule O=C(C1CCCN(Cc2cccnc2)C1)N1CCc2sccc2C1 (stereo not drawn) has an INHIBITION of 55.5%. Molecule Cc1cccc(-c2nccn2C2CC(=O)N(C(C)C)C2)n1 (stereo not drawn) has an INHIBITION of 25.9%. COc1cc2nc(C)n(CC(=O)NCCCO)c(=O)c2cc1OC gave an INHIBITION of -5.01%. Work on O=C([C@H]1C[C@@H]2[C@@H](C1)OCCN2CC1CC1)N1CCCC1 yielded an INHIBITION of 5.36%. Work on CN(C)Cc1cn(-c2ccccc2C(=O)NCCC2CCCN2C)cn1 (stereo not drawn) yielded an INHIBITION of 10%. CCN1CCN(C(=O)C2CCCc3[nH]ncc32)CC1 (stereo not drawn) showed an INHIBITION of -24.9%. CC(C)C(=O)N1CCC2(COCc3cnc(-c4cccnc4)nc32)C1 (stereo not drawn) was tested, and the INHIBITION was 17.7%. CCCOCC(=O)N1CCc2c(cccc2S(=O)(=O)N2CCOCC2)C1 gave an INHIBITION of 26.7%. CN(Cc1ccc(Br)c2cccnc12)S(C)(=O)=O gave an INHIBITION of -17.85%. Work on NC1CCC(Nc2nccc(CCC(F)(F)F)n2)CC1 (stereo not drawn) yielded an INHIBITION of 75.6%. Molecule CC(C)(CNCc1ccc(OCc2cscn2)cc1)C(N)=O has an INHIBITION of -47%. For NC(=O)CC1c2cccnc2C(=O)N1Cc1ccccc1 (stereo not drawn), the INHIBITION was -16.4%. Molecule Cn1ccc(C(=O)N2CCC3(CC2)CC(Nc2cnccn2)CO3)n1 (stereo not drawn) has an INHIBITION of -4.26%. For CC(C)CNC(=O)C1(Cc2ccccc2-c2ccccc2)CCNC1 (stereo not drawn), the INHIBITION was 47.2%. For Fc1cccc(N2CCCC3(CN(Cc4ccco4)CCO3)C2)c1 (stereo not drawn), the INHIBITION was 80%. In the case of COc1ccc(C(=O)N2CCC(Oc3cccc(C)c3)(C(=O)O)CC2)o1, the INHIBITION is reported as 40.2%. Work on COc1cc(-c2nccn2C(C)CCn2cccn2)cc2c1OCO2 (stereo not drawn) yielded an INHIBITION of 51.3%. Molecule O=S1(=O)COCCN1Cc1ccc(F)cc1Cl has an INHIBITION of 33.9%. COC(=O)CC1CN(Cc2c(Cl)ccc3cccnc23)CCO1 (stereo not drawn) was tested, and the INHIBITION was -14.2%. In the case of CCc1cnc(N2CCC3(CC(=O)N(Cc4csc(C)n4)C3)C2)nc1 (stereo not drawn), the INHIBITION is reported as 34.4%. For CC(=O)NC[C@]1(O)CCN(C(=O)c2ccc(C)c(F)c2)C[C@H]1O, the INHIBITION was -7.79%. In the case of Cc1nc(COC[C@H]2CCC[C@@]23CN(C(C)C)CCO3)cs1, the INHIBITION is reported as 12.4%. For CS(=O)(=O)N1CCCC12CCCN(S(=O)(=O)c1cccc(F)c1)C2 (stereo not drawn), the INHIBITION was -2.35%. COc1cccc(C(NCc2ccc(SC)cc2)c2nccn2C)c1 (stereo not drawn) showed an INHIBITION of 51.2%. Molecule Cc1cnn(CC2CN(Cc3nc(-c4cccnc4)no3)CCO2)c1 (stereo not drawn) has an INHIBITION of -4.94%. In the case of CCn1cc(CN2CCC(CN3CCCCC3)CC2)cc1C#N, the INHIBITION is reported as 6.88%. In the case of CN(C)c1ccc(C(=O)Nc2ccn(CCc3ccncc3)n2)cc1, the INHIBITION is reported as 5.91%. CC(CN1CCOCC1)NC(=O)NCCc1ccc(Cl)s1 (stereo not drawn) gave an INHIBITION of 53.4%. With CN(Cc1nnc2n1CCC2)C(=O)Cc1ccc2c(c1)CCC2 the INHIBITION was 19.2%. Work on CC(C)C1CCCN1CCCc1nc(-c2cccs2)no1 (stereo not drawn) yielded an INHIBITION of -4.94%. CC(c1ccco1)N(C(=O)c1cc2c([nH]c1=O)CCCC2=O)C1CC1 (stereo not drawn) was tested, and the INHIBITION was -65.3%. O=C(CCOc1ccccc1)N1CCC(Nc2cccnn2)CC1 gave an INHIBITION of 50.4%. c1cncc(CNc2ccc3nc(C4CCNCC4)nn3c2)c1 was tested, and the INHIBITION was 29.4%. With C=C(C)COc1cccc(CNC(COC)c2ccnn2C)c1 (stereo not drawn) the INHIBITION was 37.6%. For COc1cccc(CN2CCCC2c2ccc[nH]2)c1 (stereo not drawn), the INHIBITION was 62.6%. Molecule Clc1ccccc1CN1CCc2nc(C3CCCCN3)ncc2C1 (stereo not drawn) has an INHIBITION of 43.2%. O=C1CC(c2ccccc2)c2snc(C(=O)O)c2N1 (stereo not drawn) gave an INHIBITION of 12.6%. For O=C(NC1CCCC1)[C@@H]1CN(Cc2nccs2)C[C@H]2OCC[C@H]21, the INHIBITION was 32.4%. Work on Cc1cc(C)nc(C2CCCN2C(=O)c2coc(C)n2)n1 (stereo not drawn) yielded an INHIBITION of 20.2%. In the case of Cc1ccc(CN(CCCn2ccnc2)Cc2cnc(N(C)C)nc2)s1, the INHIBITION is reported as -16.5%. Molecule c1nn(C2CCCCC2)cc1-c1cncn1CCCN1CCCCC1 has an INHIBITION of 18.75%. With Cc1cc(C)n(CCC(=O)N2CCC(c3nc(C)no3)CC2)n1 the INHIBITION was 47.4%. O=C(N1CCCC1)N1C[C@@H](OCc2cccnc2)[C@H]2OCCC[C@H]21 was tested, and the INHIBITION was -55.7%. CCOc1ccc2cc(C(=O)NCCNc3ccc(C)nn3)[nH]c2c1 was tested, and the INHIBITION was -21.9%. Molecule CCc1nc2ccccc2c(=O)n1CC1(O)CCN(S(C)(=O)=O)CC1 has an INHIBITION of 52.9%.
